Data from PubChem BioAssay (NCI).
The panel holds about 83,000 compounds, 20% with a hit somewhere; the sample as a whole holds those more often.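 How to read the values: 0–100, growth inhibition (40 = 60% inhibited); 0, no net growth; -100 to 0, cell death (-40 = 40% of starting cells died; -100 = all dead).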 Unmarked numbers belong to inactive results. Calls of active or inactive are those of the source. Rule for the calls: active = growth percent below 10; inactive = the rest.

What was measured:
Assay in all cases: NCI-60 one-dose screen, 48 h (100 = growth as untreated, 0 = no growth, -100 = all killed)
Settings in all cases: 10 µM unless noted
[1] = test system: NCI-H23 lung
[2] = test system: NCI-H226 lung
[3] = test system: NCI-H322M lung
[4] = test system: HOP-62 NSCLC
[5] = test system: NCI-H460 lung
[6] = test system: NCI-H522 lung
[7] = test system: A549/ATCC NSCLC
[8] = test system: 786-0 renal
[9] = test system: COLO 205 colon
[10] = test system: DU-145 prostate
[11] = test system: K-562 leukemia
[12] = test system: MALME-3M melanoma
[13] = test system: MDA-MB-231 breast
[14] = test system: RXF 393 renal
[15] = test system: SF-268 CNS
[16] = test system: SF-295 CNS
[17] = test system: SF-539 CNS
[18] = test system: UACC-257 melanoma
[19] = test system: M14 melanoma

Structure (SMILES): CCCCCCCCc1ccc(C(=O)Nc2cccc(P(=O)(O)O)c2)cc1
- growth [1]: 96.7%
- growth [2]: 97.4%
- growth [3]: 103%
- growth [4]: 111%
- growth [5]: 107%
- growth [6]: 112%
- growth [7]: 99.9%
- growth [8]: 104%
- growth [9]: 113%
- growth [10]: 107%
- growth [11]: 97.6%
- growth [12]: 106%
- growth [13]: 116%
- growth [14]: 129%
- growth [15]: 107%
- growth [16]: 96.5%
- growth [17]: 97.4%
- growth [18]: 97.1%
- growth [19]: 96.2%

Structure (SMILES): COc1cc(/C=C2\C(=N)N=C(SCc3nc4ccccc4[nH]3)NC2=O)ccc1O
- growth [1]: 96.8%
- growth [2]: 92.8%
- growth [3]: 103%
- growth [4]: 101%
- growth [5]: 102%
- growth [6]: 99.2%
- growth [7]: 110%
- growth [8]: 109%
- growth [9]: 110%
- growth [10]: 108%
- growth [11]: 103%
- growth [12]: 91.1%
- growth [13]: 86.4%
- growth [14]: 113%
- growth [15]: 111%
- growth [16]: 101%
- growth [17]: 99.2%
- growth [18]: 105%
- growth [19]: 95.4%

Structure (SMILES): COc1cccc(/C=C/c2nc3ccccc3c(=O)n2CC(=O)Nc2ccc(Cl)cc2)c1
- growth [1]: 82.7%
- growth [2]: 54.9%
- growth [3]: 75%
- growth [4]: 71.4%
- growth [5]: 47.4%
- growth [6]: 97.2%
- growth [7]: 28.5%
- growth [8]: 9.62% (active)
- growth [9]: 86.4%
- growth [10]: 68.9%
- growth [11]: 84.6%
- growth [12]: 67.3%
- growth [13]: 27.9%
- growth [14]: 83.5%
- growth [15]: 82.3%
- growth [16]: 61.2%
- growth [17]: 52.7%
- growth [18]: 92.3%
- growth [19]: 76.3%

Structure (SMILES): CCCCSc1nc(Nc2ccc(S(N)(=O)=O)cc2)c(C#N)c(-c2ccc(Cl)cc2)n1
- growth [1]: 26.1%
- growth [2]: 12.8%
- growth [3]: 73.8%
- growth [4]: 10.6%
- growth [5]: 7.9% (active)
- growth [6]: 63.8%
- growth [7]: 1.68% (active)
- growth [8]: 23%
- growth [9]: 55.2%
- growth [10]: 53%
- growth [11]: 5.58% (active)
- growth [12]: 22.9%
- growth [13]: -36.1% (active)
- growth [14]: 16.8%
- growth [15]: 69.2%
- growth [16]: 8.15% (active)
- growth [17]: -25.2% (active)
- growth [18]: 76%
- growth [19]: 10.6%

Structure (SMILES): O=C(Cn1nc(-c2ccccc2)ccc1=O)N/N=C/c1ccc(N2CCOCC2)cc1
- growth [1]: 100%
- growth [2]: 89.7%
- growth [3]: 106%
- growth [4]: 96%
- growth [5]: 99.5%
- growth [6]: 89.4%
- growth [7]: 94.9%
- growth [8]: 97.7%
- growth [9]: 113%
- growth [10]: 101%
- growth [11]: 88.9%
- growth [12]: 90.1%
- growth [13]: 104%
- growth [14]: 111%
- growth [15]: 98.2%
- growth [16]: 88.8%
- growth [17]: 90.5%
- growth [18]: 99.2%
- growth [19]: 102%

Structure (SMILES): CCCCCCCS(=O)(=O)N1CCCC(C(=O)Nc2nc3ccc(NC(=O)c4ccc(F)c(OC)c4F)cc3s2)C1 (centres undefined)
- growth [1]: 27.3%
- growth [2]: 31.8%
- growth [3]: 77.7%
- growth [4]: 60.8%
- growth [5]: 69.7%
- growth [6]: 24.7%
- growth [7]: 60.5%
- growth [8]: 50%
- growth [9]: 82.9%
- growth [10]: 63.5%
- growth [11]: 61.8%
- growth [12]: 35.4%
- growth [13]: 14.7%
- growth [14]: -48.1% (active)
- growth [15]: 63.1%
- growth [16]: 48.7%
- growth [17]: 25.8%
- growth [18]: 69%
- growth [19]: 72.5%

Structure (SMILES): O=c1oc2ccc(Br)cc2cc1C1=CSc2nc3sc4c(c3c(=O)n2N=C1)CCCC4
- growth [1]: 96.6%
- growth [2]: 92.5%
- growth [3]: 96.6%
- growth [4]: 80.6%
- growth [5]: 102%
- growth [6]: 88.5%
- growth [7]: 105%
- growth [8]: 120%
- growth [9]: 105%
- growth [10]: 107%
- growth [11]: 97.1%
- growth [12]: 89%
- growth [13]: 88.2%
- growth [14]: 167%
- growth [15]: 101%
- growth [16]: 101%
- growth [17]: 100%
- growth [18]: 90.9%
- growth [19]: 92.4%

Structure (SMILES): COc1cccc(-c2nc(Nc3ccc(S(N)(=O)=O)cc3)c3ccccc3n2)c1
- growth [1]: 37.9%
- growth [2]: 25.9%
- growth [3]: 50.3%
- growth [4]: 58.9%
- growth [5]: 18.4%
- growth [6]: 23.9%
- growth [7]: 27.7%
- growth [8]: 5.42% (active)
- growth [9]: 27.8%
- growth [10]: 29.4%
- growth [11]: 10.3%
- growth [12]: 37.9%
- growth [13]: 13.3%
- growth [14]: 12.5%
- growth [15]: 33.7%
- growth [16]: 2.4% (active)
- growth [17]: 11.9%
- growth [18]: 68.4%
- growth [19]: 38.7%

Structure (SMILES): Cn1cc(-c2cc(N)n3nc(-c4c[nH]c5ccccc45)cc3n2)c2cc(Br)cnc21
- growth [1]: -63.8% (active)
- growth [2]: -33.1% (active)
- growth [3]: -50.8% (active)
- growth [4]: -51.2% (active)
- growth [5]: -65.1% (active)
- growth [6]: -75.4% (active)
- growth [7]: -33% (active)
- growth [8]: -77% (active)
- growth [9]: -89.3% (active)
- growth [10]: 5.95% (active)
- growth [11]: -23.9% (active)
- growth [12]: -83.9% (active)
- growth [13]: -83.4% (active)
- growth [14]: -76.3% (active)
- growth [15]: 0.392% (active)
- growth [16]: -71.6% (active)
- growth [17]: -93.5% (active)
- growth [18]: -78.9% (active)
- growth [19]: -71% (active)

Structure (SMILES): COc1c(F)ccc(C(=O)Nc2ccc3nc(NC(=O)C4CCCN(S(=O)(=O)c5ccc(Br)c(F)c5)C4)sc3c2)c1F (centres undefined)
- growth [1]: 87.3%
- growth [2]: 80.8%
- growth [3]: 94.5%
- growth [4]: 105%
- growth [5]: 84.1%
- growth [6]: 81.9%
- growth [7]: 73.7%
- growth [8]: 52.7%
- growth [9]: 81.8%
- growth [10]: 102%
- growth [11]: 62.5%
- growth [12]: 95.6%
- growth [13]: 83.5%
- growth [14]: -1.15% (active)
- growth [15]: 96.7%
- growth [16]: 72.5%
- growth [17]: 64.5%
- growth [18]: 80.7%
- growth [19]: 80.7%

Structure (SMILES): Cc1cc2nc3c([nH]c2cc1C)c1ccc(=O)cc1n3CCN(C)C
- growth [1]: 38.8%
- growth [2]: 59%
- growth [3]: 39.9%
- growth [4]: 43.2%
- growth [5]: 2.91% (active)
- growth [6]: 19.8%
- growth [7]: 28.4%
- growth [8]: 49.1%
- growth [9]: 10.8%
- growth [10]: 28.8%
- growth [11]: 9.48% (active)
- growth [12]: 27.2%
- growth [13]: 38.7%
- growth [14]: 57.8%
- growth [15]: 61%
- growth [16]: 27%
- growth [17]: 26.4%
- growth [18]: 64%
- growth [19]: 43.8%

Structure (SMILES): COc1ccc(-c2nc3cc(C)ccc3n2CC(=O)N=Nc2c(O)[nH]c3ccc(Br)cc23)cc1
- growth [1]: -45.5% (active)
- growth [2]: -13.4% (active)
- growth [3]: 14.2%
- growth [4]: -49.7% (active)
- growth [5]: 8.15% (active)
- growth [6]: 25%
- growth [7]: -68.6% (active)
- growth [8]: 25.6%
- growth [9]: -47.2% (active)
- growth [10]: 16.1%
- growth [11]: 9.75% (active)
- growth [12]: -59.4% (active)
- growth [13]: -28.1% (active)
- growth [14]: -52.7% (active)
- growth [15]: 23%
- growth [16]: -61.4% (active)
- growth [17]: -67.1% (active)
- growth [18]: 1.58% (active)
- growth [19]: -58.2% (active)

Structure (SMILES): CC12CC[C@@H]3[C@]4(C)COC(c5cn[nH]c5-c5cccc(Cl)c5)O[C@@H]4CC[C@@]3(C)[C@@H]1CC(C1=CCOC1=O)O2 (some centres undefined)
- growth [1]: 43.5%
- growth [2]: 42.9%
- growth [3]: 52.1%
- growth [4]: 74.6%
- growth [5]: 33.7%
- growth [6]: 26.8%
- growth [7]: 26.7%
- growth [8]: 47.5%
- growth [9]: 18.3%
- growth [10]: 56.6%
- growth [11]: 25%
- growth [12]: 40.5%
- growth [13]: 36.4%
- growth [14]: 18.3%
- growth [15]: 45.5%
- growth [16]: 35.4%
- growth [17]: 58.2%
- growth [18]: 43.3%
- growth [19]: 25.3%

Structure (SMILES): Brc1ccc(N/N=C/c2c[nH]c3ccc(Br)cc23)nc1
- growth [1]: -58.2% (active)
- growth [2]: 3.09% (active)
- growth [3]: 17.6%
- growth [4]: -16.7% (active)
- growth [5]: -75.3% (active)
- growth [6]: -55.5% (active)
- growth [7]: 0.0958% (active)
- growth [8]: -23.8% (active)
- growth [9]: -89.1% (active)
- growth [10]: 15.6%
- growth [11]: -33.1% (active)
- growth [12]: -57.4% (active)
- growth [13]: -63.5% (active)
- growth [14]: -22.9% (active)
- growth [15]: 10.5%
- growth [16]: -78.3% (active)
- growth [17]: -41.5% (active)
- growth [18]: 7.1% (active)
- growth [19]: -71.3% (active)

Structure (SMILES): OCC1(CCCc2ccccc2)CCCN(c2nccc3ccccc23)C1 (centres undefined)
- growth [1]: 14.9%
- growth [2]: 37.7%
- growth [3]: 82.5%
- growth [4]: 72.6%
- growth [5]: 34%
- growth [6]: 22.9%
- growth [7]: 39.7%
- growth [8]: 45.4%
- growth [9]: 10.4%
- growth [10]: 68.3%
- growth [11]: 18.6%
- growth [12]: 24.8%
- growth [13]: 52.1%
- growth [14]: 61.1%
- growth [15]: 61.8%
- growth [16]: 17%
- growth [17]: 43.1%
- growth [18]: 10.6%
- growth [19]: 8.76% (active)

Structure (SMILES): CCOC(=O)c1ccc(Nc2nc(NN)nc(-c3ccc(OC)cc3)c2C#N)cc1
- growth [1]: 115%
- growth [2]: 112%
- growth [3]: 123%
- growth [4]: 109%
- growth [5]: 109%
- growth [6]: 103%
- growth [7]: 105%
- growth [8]: 99.3%
- growth [9]: 116%
- growth [10]: 113%
- growth [11]: 1.69% (active)
- growth [12]: 92.4%
- growth [13]: 85.1%
- growth [14]: 124%
- growth [15]: 98.2%
- growth [16]: 111%
- growth [17]: 110%
- growth [18]: 46%
- growth [19]: 71.6%
